# Hit rate of the full screen: of about 68,000 compounds, about 2,700 (4%) showed an effect of 50% or more. Shown is part of a subset that was picked to be rich in strong results.
# System: Plasmodium berghei
# Test: Screen against P. berghei liver stage (PbLuc), transformed with Luciferase, at 2uM
# Type: functional, HepG2
# Conditions: tested at 2 uM
row,SMILES,INHIBITION [%]
1,Cc1cc(C(F)(F)F)c2c(=O)n(Cc3cc(C)on3)n(C)c2n1,1.36
2,O=C(c1cnccn1)N1CCCC(Cc2cccc3ncccc23)C1 (stereo unspecified),-3.58
3,COCCC(=O)N1CCCC(CCC(=O)Nc2ccc(Cl)cc2)C1 (stereo unspecified),-0.62
4,Cc1cccn2cc(CC(=O)N3CCCC(n4cncn4)C3)nc12 (stereo unspecified),-45.23
5,CN(C)c1cc(CNC(=O)CC2CCCCC2)ccn1,55.33
6,Cn1cccc1C(=O)NS(=O)(=O)c1cnn(-c2ccccc2F)c1,25.21
7,CC(C)c1cc(CN(C)C(=O)CN2CCCCC2=O)no1,-11.61
8,Cc1ccc(CN2CC[C@H]3O[C@@H](C(=O)N4CCCO4)CC[C@H]32)s1,-25.79
9,CC(=O)N(Cc1ncc(C)o1)C1CCN(Cc2cc(C)on2)C1 (stereo unspecified),1.04
10,Cc1cc(F)ccc1N1CCC(N2C[C@@H](CN(C)C)[C@@H](CO)C2)CC1,35.54
11,CC(=O)c1c(C)nn(S(=O)(=O)c2ccc(Cl)cc2)c1C,11.8
12,CN1CCN(Cc2cnc(S(=O)(=O)CC3CC3)n2CC2CCCO2)CC1 (stereo unspecified),1.8
13,CC(C)c1ncncc1C(=O)N1CCN(Cc2ccsc2)CC1,58.05
14,O=C(C1CCCC1)N1CCCC1c1nnc2n1CCCCC2 (stereo unspecified),-15.83
15,CC(=O)N1CCC(c2nccnc2-c2ccc(F)cc2)CC1,33.77
16,O=c1c2c[nH]c(N3CCCCC3)nc-2cn1-c1ccc2c(c1)OCO2,33.2
17,CNc1cc(C(=O)N2CCOC(C(=O)NC3CCCC3)C2)ccn1 (stereo unspecified),-5.76
18,CCn1cc(C(=O)N(C)Cc2c(F)cccc2Cl)cn1,53.13
19,Cc1nc2ccccc2n1CCNCc1cccc(C#N)c1,-5.59
20,CCc1ncncc1C(=O)N1CCN(Cc2ccsc2)CC1,-45.83
21,CC(C)NC(=O)c1nc(Cn2c(C(F)F)nc3ccccc32)no1,51.42
22,Oc1cc(C2CCCN(Cc3cccs3)C2)nc(-c2ccccn2)n1 (stereo unspecified),30.29

row,SMILES,INHIBITION [%]
1,COC(=O)c1ccc(Cl)c(NS(=O)(=O)c2cnn(C)c2)c1,50.48
2,Cc1ccc(C(=O)N(Cc2ccc(F)cc2F)C2CC2)c(=O)[nH]1,20.76
3,CCN(C)S(=O)(=O)N1CCC(C(O)c2ccc(Cl)cc2)CC1 (stereo unspecified),-11.41
4,Cc1cc(CN(C)C(=O)CN2CCCCCC2=O)no1,33.35
5,O=C(CN1C(=O)CCC1=O)N1CCC(CSCc2ccco2)CC1,44.23
6,CC(C)c1cncnc1N1CC[C@H](N2CCOCC2)[C@H](CCCO)C1,68.36
7,NC(=O)c1nc(COc2ccc3c(c2)OCO3)no1,54.49
8,CS(=O)(=O)NC(=O)c1cnc2c(cnn2C2CCCC2)c1,64.35
9,CCn1ncc(S(=O)(=O)NC(C)c2cc(OC)ccc2OC)c1C (stereo unspecified),0.08
10,CCC(O)CN1CCN(C(=O)c2ccc(Cn3cccc3)cc2)CC1 (stereo unspecified),-25.46
11,CCNC(=O)c1cn(C(C)(C)C)c2ncccc12,40.4
12,NC(=O)CN(CC(=O)NCCc1c(F)cccc1F)C1CCCC1,14.21
13,CC(COCC(F)(F)F)NC(=O)c1ccc(-c2ccco2)[nH]c1=O (stereo unspecified),69.67
14,CCC(O)Cn1nc(CCSC)nc1-c1ccc2[nH]ccc2c1 (stereo unspecified),20.45
15,CCS(=O)(=O)N1CCC2(CC1)CN(CC1CCOC1)c1ccccc12 (stereo unspecified),17.89
16,CN(CCc1ccccc1)C(=O)c1cc(CN2CCC(O)CC2)on1,-10.41
17,Cc1ccccc1N1CCCN(C(=O)CCc2ccncc2)CC1,1.42
18,Cc1csc(N(C)C(=O)C2CC(=O)N(c3ccccc3Cl)C2)n1 (stereo unspecified),-29.95
19,Cc1cc(C)n(CCN2CCC(N(C)Cc3noc(C4CC4)n3)C2)n1 (stereo unspecified),12.66
20,O=C1NCCN1C1CCN(CC(O)c2ccccc2F)CC1 (stereo unspecified),-54.48
21,COc1cc(CNC(=O)Nc2nnc(C(F)(F)F)s2)ccc1O,45.4
22,CCn1cc(CN2CCCN(C(=O)C3(C)CCOCC3)CC2)cn1,-1.55

row,SMILES,INHIBITION [%]
1,Fc1ccc(CCC2CCCN(Cc3c[nH]cn3)C2)c(F)c1 (stereo unspecified),-20.35
2,Cc1cc(C(=O)N2CCc3ncnc(N4CCSCC4)c3CC2)[nH]n1,64.2
3,O=C(Cc1ccccc1F)N1CCN(C(=O)c2ccoc2)CC1,-24.79
4,COCC(=O)N1CCN(C(C)C(=O)NC(C)C)CC1 (stereo unspecified),61.91
5,O=C(Nc1ccncc1)C1=NN(c2ccccc2)C(=O)CN1,17.59
6,Cc1cccn2c(CNC(C)CCc3ccc(O)cc3)cnc12 (stereo unspecified),-19.78
7,COC1CCN(CCNC(=O)NC(C)c2ccc(F)c(F)c2)CC1 (stereo unspecified),54.29
8,Cc1ccc(N2CC3(COCCN(Cc4ccccn4)C3)OCC2=O)s1 (stereo unspecified),40
9,CCN(C)c1cc(CNC(=O)CNC(=O)CC2CCCCC2)ccn1,-15.05
10,COc1cc(N2CCC3(CC2)CCN(c2cccnc2)C3=O)ncn1,2.72
11,Cc1nc(CN2CCCC(N(C)Cc3nc(CC(C)C)no3)C2)no1 (stereo unspecified),23.86
12,CC(NCc1cnc(N2CCOCC2)nc1)c1ccc(Cl)s1 (stereo unspecified),-62.93
13,C=Cc1ccc(C(=O)N2CCCC(Nc3ccccc3)C2)cc1 (stereo unspecified),43.86
14,CCOCC(=O)N1Cc2nccn2CC(CN(C)C)C1 (stereo unspecified),-8.84
15,O=C(NCCOC1CCCC1)c1ccc(-c2ccco2)[nH]c1=O,-40.62
16,O=C(c1ccsc1)N1C[C@H]2CN(Cc3cccnc3)C(=O)[C@H]2C1,18.91
17,CC1CN(C(=O)Nc2cc(C(F)(F)F)c[nH]c2=O)CCO1 (stereo unspecified),28.39
18,C1CC(N2C[C@@H]3COC[C@]3(COCC3CCOCC3)C2)C1,22.96
19,O=C(CN1C(=O)CCC1=O)N1CCOCC1,9.1
20,COC(=O)c1ccn(COc2ccccc2Cl)n1,8.41
21,COc1ccc(CNCCn2c(C)nc3ccccc32)cc1O,-92.51
22,COC(=O)C(NC(=O)Nc1ccc(C(C)=O)cc1)C(C)C (stereo unspecified),-7.05

row,SMILES,INHIBITION [%]
1,Cc1noc(C)c1S(=O)(=O)N(CC(N)=O)CC(C)C,23.08
2,COc1cc(CNC(=O)Nc2nnc(C(C)C)s2)ccc1O,-33.43
3,OCC1(NCc2cccc(-n3cccn3)c2)CCOCC1,-2.38
4,Cc1ccc(Nc2nccc(C3CCN(CC(N)=O)C3)n2)nc1 (stereo unspecified),85.75
5,Cn1cc(C[C@H]2[C@H](O)CCN2Cc2ccncc2)cn1,20.41
6,O=C(O)C1(Oc2ccc3ccccc3c2)CCN(c2ccncc2)CC1,2.04
7,CCCNC(=O)c1cn(C(C)(C)C)c2ncccc12,12.87
8,Cn1cc(C2CC3(CCN(C(=O)c4cccs4)CC3)NC2=O)cn1 (stereo unspecified),-16.25
9,Fc1ccc(Cc2cnc(C3CCCN3)cn2)cc1 (stereo unspecified),-2.89
10,CCN(CCS(=O)(=O)CC)CC1CCCO1 (stereo unspecified),1.03
11,CC(C)CN1CCC(C(=O)Nc2cc(C(F)(F)F)c[nH]c2=O)CC1,-68.89
12,CCC(CC)NC(=O)c1ncn2c1CN(CC)S(=O)(=O)c1ccccc1-2,14.52
13,Cn1cc(CN2CCCC(CCc3c(F)cccc3F)C2)cn1 (stereo unspecified),43.27
14,Cn1cnnc1C1CCN(C(=O)CCCOc2ccccc2)CC1,23.31
15,c1ccc(CO[C@@H]2CC[C@H]3[C@H]2OCCN3Cc2ccsc2)nc1,22.62
16,CC(=O)N1CCC2(CC1)COCCN2CCN(C)C,0.04
17,O=C([C@@H]1COC[C@H]2CN(c3ccncn3)C[C@H]21)N1CCCC1,25.58
18,N#Cc1ccc(N2CCC(OC3CCOCC3)CC2)cc1Cl,26.51
19,c1ccc(CCN2CCN(c3ccc4nncn4n3)CC2)cc1,-2.47
20,O=C(NCc1cccnc1)C1CN(c2cnc3ccccc3n2)CCN1 (stereo unspecified),-6.53
21,CCOc1cc(CNC(=O)CNC(=O)CC2CCCCC2)ccn1,9.29
22,CCCn1cc(C(=O)NC2CCN(CC(=O)NC3CC3)CC2)c(C)n1,16.35

row,SMILES,INHIBITION [%]
1,CN1CCCN(C(=O)c2cc(CN(C)CCc3ccccc3)on2)CC1,5.28
2,CCC[C@H]1CN(S(=O)(=O)c2c(C)noc2C)C[C@@H]1N,51.31
3,CN(C)[C@@H]1CN(C(=O)Cc2ccsc2)[C@@H]2CCCO[C@H]12,16.63
4,CCCN(CCO)C(=O)C1CCC(=O)N(Cc2ccc(Cl)cc2)C1 (stereo unspecified),-49.57
5,CCCN(Cc1nccn1C)C(=O)C(CC)Nc1cccc(OC)c1 (stereo unspecified),16.82
6,Cn1cc(N2CCN(c3ccc(C#N)c(Cl)c3)CC2=O)cn1,52.3
7,CN1CCOC(CNCc2csc(C3CCCC3)n2)C1 (stereo unspecified),60.71
8,O=C(NCCCO)c1cc(-c2ccc3c(c2)CCO3)n[nH]1,-56.16
9,CCCC(=O)N1CCC2(CC1)COC2,54.01
10,Cc1nn(C)c(N(C)C)c1CNCc1ccc(Cn2cccn2)cc1,44.37
11,O=C1CC(c2ccc(C(=O)O)cc2)c2ncn(-c3cccc(F)c3)c2N1 (stereo unspecified),-20.06
12,COCCNC(=O)C(C)N1CCN(C)CC1 (stereo unspecified),7.9
13,C[C@@H]1CN(S(=O)(=O)N2CCCCCC2)C[C@@]1(O)C1CCC1,6.68
14,Cc1cc(C(=O)N2CCCC(c3noc(C)n3)C2)[nH]n1 (stereo unspecified),45.75
15,Cc1ccc(-n2ccnc2)c(C(=O)NCCOCC2CCCO2)c1 (stereo unspecified),51.4
16,O=C(c1ccc2c(c1)CCC2)N1CCCCC1C1OCCO1 (stereo unspecified),-44.52
17,COCC1CN(c2ccc(Cl)cc2C#N)CCO1 (stereo unspecified),29.3
18,CC(=O)N(Cc1ncc(C)o1)C1CCN(Cc2ccncc2Cl)C1 (stereo unspecified),53.72
